This is an account of results in PubChem BioAssay (NCI).

Several values for one entry are separate records, joined by “and”; a condition that tells them apart may be missing. Equal entries are not always repeated. Compounds without any hit were thinned out: in the full panel of roughly 83,000, 20% have a hit.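 Plates (96-well) were seeded with cells, treated with compound at one concentration, and incubated for 48 hours before percent growth was determined.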 Activity calls are given as the source filed them. Rule for the calls: active = growth percent below 10; inactive = the rest. Where a SMILES comes first, the peptide text is derived from it. The star is where a group is joined. Trt = c1ccc(C(c2ccccc2)(c2ccccc2)*)cc1; Cbz = O=C(OCc1ccccc1)*

One experiment relates to T-47D breast. Briefly: NCI-60 one-dose screen, 48 h (100 = growth as untreated, 0 = no growth, -100 = all killed). Particulars: 100 µM.
For `O=C(Nc1c(Cl)cccc1Cl)Oc1cccc2cccnc12`, the growth is 7.28% (active).
In the case of `O=C(Nc1cccc(Br)c1)Oc1cccc2cccnc12`, the growth was 2.98% (active).
The same measure, in the same setting: the same measure for `COc1ccc(-c2cscc2N)cc1`: 17.3% (inactive).
For the molecule `CN(C)C(=O)c1ccc(SC(=S)NCc2ccccc2)cc1`, the growth is 13.4% (inactive).
On to `O=C(O)c1c(Cl)c(Cl)c(Cl)c(Cl)c1-c1c2cc(I)c(=O)c(I)c-2oc2c(I)c(O)c(I)cc12`, for which the growth was -47.8% (active).

The test system of a further experiment is BT-549 breast. The experiment is described as above. Particulars: 10 µM.
Consider `O=C(Nc1c(Cl)cccc1Cl)Oc1cccc2cccnc12`, for which the growth was 78.5% (inactive).
With `O=C(Nc1cccc(Br)c1)Oc1cccc2cccnc12`, the growth is 90.5% (inactive).
`COc1ccc(-c2cscc2N)cc1`: the growth was 69.5% (inactive).
Take `CN(C)C(=O)c1ccc(SC(=S)NCc2ccccc2)cc1`: the growth was 114% (inactive).
As to `O=C(O)c1c(Cl)c(Cl)c(Cl)c(Cl)c1-c1c2cc(I)c(=O)c(I)c-2oc2c(I)c(O)c(I)cc12`, the growth was 108% (inactive) and 117% (inactive) and 43.5% (inactive).

Still in this experiment, the particulars now being: 10 µM unless noted.
In the case of `CCCCCCCCCCCCCCCCCCOP(=O)([O-])OC1CC[N+](C)(C)CC1`, the growth is 24.3% (inactive) and -14.9% (active).
Still for that read-out and setting: the same measure for `Cn1c2ccccc2c2nnc(N/N=C/c3ccccn3)nc21`: -24.2% (active); for `O=[N+]([O-])c1ccc2c(N=Nc3ccc4ccccc4c3O)c(O)cc(S(=O)(=O)O)c2c1`: 92.4% (inactive).
For the molecule `CCC(CCCN(CC)CCc1ccccc1)OC(=O)c1cc(OC)c(OC)c(OC)c1` (configuration not stated), the growth is 99.6% (inactive).
As to `O=C1c2ccccc2C(=O)N1c1ccccc1`, the growth is 107% (inactive).
As for `COC(=O)C(CSC(c1ccccc1)(c1ccccc1)c1ccccc1)NC(=O)C(CC(N)=O)NC(=O)OCc1ccccc1` (stereo not drawn) (Cbz-Asn-Cys(Trt)-OMe; configuration not given here), the growth was 50.6% (inactive).
Still for that read-out and setting: under `O=C(Nc1ccccc1)c1cc(Cl)ccc1O` stands 57.5% (inactive).
Turning to `CC1OC(OC2C(OC3CCC4(C)C(CCC5(C)C4CC=C4C6CC(C)(C)CCC6(CO)C(O)CC45C)C3(C)C)OC(C(=O)O)C(OC3OC(COC4OC(CO)C(O)C(O)C4O)C(O)C(O)C3O)C2O)C(O)C(O)C1O` (configuration not stated), the growth was -92.5% (active).
With `C[N+](C)=c1ccc2nc3c(cc(NCCCNc4cc5oc6cc(=[N+](C)C)ccc-6nc5c5ccccc45)c4ccccc43)oc-2c1`, the growth was 61.6% (inactive).
The same measure, in the same setting: the same measure for `CCC(CC)COC(=O)c1ccc(O)c(O)c1`: 50% (inactive).
Consider `O=C(Nc1ccc(F)cc1)ON=C1CCCCC1`, for which the growth is 106% [100 µM] (inactive).
For the molecule `CC1=CC(O)C2CC1C2(C)C` (configuration not stated), the growth is 98.9% (inactive).
As to `CCN(CC)CCOc1ccc(-c2nc3cc(Cl)ccc3s2)cc1`, the growth was 68% (inactive).
In the case of `CC(=O)ON=C1C=CC(=C(C#N)c2ccccc2)C=C1`, the growth was 50.7% (inactive).
Same read-out and setting: under `O=C1c2ccccc2C(=O)c2sc(Nc3cccc(Cl)c3)nc21` stands 61.5% (inactive).
For `Cc1ccnc(NC(c2ccccc2)c2ccc3cccnc3c2O)c1` (configuration not stated), the growth is 57.1% (inactive).
With `Oc1c(Br)cc(Cl)cc1C(c1cc(Cl)cc(Br)c1O)C(Cl)(Cl)Cl`, the growth was 28% (inactive).
The same measure, in the same setting: under `CC(=O)Nc1cccc2cc(O)ccc12` stands 118% (inactive) and 145% (inactive) and 94.5% (inactive); under `Cc1cc(N)c2ccccc2[n+]1CCCCCCCCCC[n+]1c(C)cc(N)c2ccccc21`, -29% (active) and -15.7% (active).
For the molecule `N#CSCc1ccc(Cl)c(CSC#N)c1`, the growth was 14.1% (inactive).
Turning to `CNc1ccc(N)cc1`, the growth is 87.6% (inactive).
The same measure, in the same setting: the same measure for `COc1cc(NS(C)(=O)=O)ccc1Nc1c2ccccc2nc2ccccc12`: 20.2% [2.5 µM] (inactive).
For `O=C(O)c1ccc2c3c(ncnc13)-c1ccccc1C2=O`, the growth was 33.8% (inactive).
Consider `CCC(=O)Sc1ccccc1C(=O)Nc1ccc(Cl)cc1`, for which the growth is 10.2% (inactive).
As for `COc1ccc2nc3cc(Cl)ccc3c(NCCNc3c4ccc(Cl)cc4nc4ccc(OC)cc34)c2c1`, the growth was -76.6% (active).
As to `N[C@H](C(=O)O)[C@@H]1CC(Cl)=NO1`, the growth is 27.3% [20 µM] (inactive).
Regarding `CCOC(=O)c1c(C)[nH]c(CO)c1C`, the growth was 109% (inactive).

Still in this experiment, the particulars now being: 100 µM.
With `O=C(Nc1c(Cl)cccc1Cl)Oc1cccc2cccnc12`, the growth was 23.5% (inactive).
In the case of `O=C(Nc1cccc(Br)c1)Oc1cccc2cccnc12`, the growth is 12.7% (inactive).
Same read-out and setting: the same measure for `COc1ccc(-c2cscc2N)cc1`: -32.7% (active); for `CN(C)C(=O)c1ccc(SC(=S)NCc2ccccc2)cc1`: -79.3% (active); for `O=C(O)c1c(Cl)c(Cl)c(Cl)c(Cl)c1-c1c2cc(I)c(=O)c(I)c-2oc2c(I)c(O)c(I)cc12`: -47.5% (active).

A further experiment relates to MDA-MB-435 melanoma. The experiment is described as above. Particulars: 10 µM.
Turning to `O=C(Nc1c(Cl)cccc1Cl)Oc1cccc2cccnc12`, the growth was 53.6% (inactive).
Take `O=C(Nc1cccc(Br)c1)Oc1cccc2cccnc12`: the growth was 98.2% (inactive).
On the same count and under the same terms, under `COc1ccc(-c2cscc2N)cc1` stands 79.1% (inactive).
`CN(C)C(=O)c1ccc(SC(=S)NCc2ccccc2)cc1`: the growth was 97.4% (inactive).
For `O=C(O)c1c(Cl)c(Cl)c(Cl)c(Cl)c1-c1c2cc(I)c(=O)c(I)c-2oc2c(I)c(O)c(I)cc12`, the growth is 104% (inactive) and 113% (inactive) and 110% (inactive).
